# High-throughput results deposited in PubChem by National Center for Advancing Translational Sciences (NCATS).
# HTT ATP protect: qHTS Multiplex Assay to Identify Dual Action Probes in a Cell Model of Huntington: Cytoprotection (ATP); PC12 HTT-Q103 induced, cytoprotection, ATP luminescence, 40 h; Potency, µM (series often up to 56.4 µM), without a hit: cytoprotection (ATP increase), actives largely listed as activators; 230,000 compounds, 0.14% hits; further: potency means the concentration at half of the fitted maximal effect; % of control where 0% means no effect; nearly all actives have a fitted effect of over 45% in size
#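 ATP quantification (ATPlite) reports survival of PC12 cells in which tebufenozide, 100 nM final, switches on Htt exon 1 with 103 glutamines linked to GFP; compounds are titrated.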
# GLA inh pH 4.5: qHTS Assay for Inhibitors of Human alpha-Galactosidase at pH 4.5; purified enzyme, 4-MU-alpha-Gal fluorescence, pH 4.5; 230,000 tested, under 10 active; Alpha-galactosidase A (Homo sapiens), P06280; activity change, negative = inhibition, % at 105 µM; AID 1467, 2008;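 further: 0% = full activity with enzyme and -100% = basal without enzyme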
# Target sequence (P06280 whole entry, looked up): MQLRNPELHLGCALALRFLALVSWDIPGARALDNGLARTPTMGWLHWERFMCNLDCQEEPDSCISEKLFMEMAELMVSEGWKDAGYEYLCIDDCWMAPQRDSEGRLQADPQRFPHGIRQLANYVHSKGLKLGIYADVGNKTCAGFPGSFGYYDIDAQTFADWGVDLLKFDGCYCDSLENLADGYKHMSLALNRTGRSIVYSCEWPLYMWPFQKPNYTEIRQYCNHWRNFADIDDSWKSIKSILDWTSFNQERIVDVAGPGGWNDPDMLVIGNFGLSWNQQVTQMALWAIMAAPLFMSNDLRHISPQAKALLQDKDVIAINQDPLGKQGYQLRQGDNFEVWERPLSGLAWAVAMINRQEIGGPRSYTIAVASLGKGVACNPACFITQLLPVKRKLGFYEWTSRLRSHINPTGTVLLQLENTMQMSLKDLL
# HTT aggregate: qHTS Multiplex Assay to Identify Dual Action Probes in a Cell Model of Huntington: Aggregate Formation (GFP); PC12 HttQ103-GFP aggregates, Acumen cytometry, 40 h; Potency, µM (top dose mostly 46.1 µM), for inactives: top-dose activity change, negative = inhibition, usual class: inhibitors; 220,000 compounds, 1.1% hits; further: potency means the concentration at half of the fitted maximal effect; on the % scale 0 is the no-effect control and ±100 the full control effect; nearly all actives have a fitted effect of over 60% in size
#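 Huntingtin Q103 exon 1–GFP aggregates in induced PC12 cells (100 nM tebufenozide) were quantified by cytometry from lysates, with compounds dosed in titration.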
# GLA spleen mod: qHTS Assay for Inhibitors and Activators of Human alpha-Galactosidase From Spleen Homogenate | human spleen homogenate, 4MU-alpha-Gal fluorescence, 40 min | Alpha-galactosidase A (Homo sapiens), P06280 | Potency, µM (top dose mostly 80 µM), for the others: at the top dose activity change, negative = inhibition, actives largely listed as inhibitors | 240,000 compounds, 0.008% hits | AID 2107, 2009;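 further: potency means the concentration at half of the fitted maximal effect; 0% = enzyme with vehicle and -100% = no enzyme basal signal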
#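 Inhibition or activation of alpha-galactosidase in human spleen homogenate is scored by 4-MU fluorescence after 40 min at 37C, pH 5.0, with 1 mM substrate. AC50s come from concentration-response fitted to the Hill equation.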
# Starred values were filed as active, the others as inactive; ? = inconclusive; . = no result given; [ ] = another dose, or the depositor's remark. Rows were chosen to be rich in hits. Some 1.2% of all compounds tested hit in one or more screens of this group. The call rests on the fitted dose curve; in most records, active means well fitted curve in the direction sought with a large enough effect; inconclusive means small, poorly fitted or top-dose-only effect, or another doubt; inactive means no such curve, though single readings can be large; an effect the other way counts as inactive or inconclusive.
SMILES,HTT ATP protect,GLA inh pH 4.5,HTT aggregate,GLA spleen mod
CCOC(=O)NC(NC(=S)Nc1ccc(OCC)cc1)C(Cl)(Cl)Cl (configuration not stated),.,-13.8,13.4%,0.8%
C=C1c2cccc(O)c2C(O)=C2C(=O)[C@@]3(O)C(O)=C(C(N)=O)C(=O)[C@@H](N(C)C)[C@@H]3[C@@H](O)[C@H]12,4.7%[40.3 µM],-1.4,14.2%[20.6 µM],-4.9%[29.1 µM]
COc1cccc(/C=N/NC(=O)c2cc(-c3cccn3C)n[nH]2)c1O,-48.2%[10 µM],-9.6,1.78µM*,-1.3%
CN(C)c1ncc2nc(-c3cccs3)c(=O)n(C)c2n1,-3.6%,.,.,15.6%
COc1cccc(/C=N/Nc2ncnc(Cl)c2N)c1O,-86.4%[10 µM],2.8,?,-3.7%
CCOC(=O)c1sc(NC(=O)CSc2n[nH]c(-c3ccccc3)n2)c(C#N)c1C,0.7%[10 µM],-11.1,20µM*,-0.2%
O=c1c(-c2cc(F)cc(F)c2)nc2cnc(N3CCNCC3)nc2n1-c1ccccc1,-6.0%,.,.,19.8%
Cc1ccc(C)c(S(=O)(=O)NCc2cccnc2)c1,13.1%[10 µM],-1.0,-3.4%,-3.6%
CC(=O)Nc1ccc(NC(=O)COC(=O)c2c3c(nc4ccccc24)CCN(Cc2ccccc2)C3)cc1,5.9%[10 µM],-6.2,3.98µM*,5.9%
CC(C)CCC[C@@H](C)[C@@H]1CC[C@H]2C3=CC=C4CC(O)CC[C@]4(C)[C@H]3CC[C@@]21C (some centres not stated),.,.,.,-6.4%
Cc1sc2cc3c(c(C(=O)c4ccccc4)[n+]2c1C)-c1cccc2cccc-3c12,.,-2.8,8.91µM*,3.6%
O=C(Oc1c(Cl)cc(Cl)c2cccnc12)c1cccs1,-61.3%[10 µM],-5.0,10µM*,-4.5%
Nc1cc(-c2ccc(Br)cc2)nn1S(=O)(=O)c1cccc2nsnc12,-75.7%,-0.6,25.1µM*,-4.8%
C[C@H](Cc1ccc(O)c(O)c1)[C@@H](C)Cc1ccc(O)c(O)c1,22.9%,-2.0,.,11.2µM*
COc1ccc(C2CC(C(F)(F)F)n3nc(C(=O)NCc4c(C)nn(C)c4C)c(Cl)c3N2)cc1 (configuration not stated),-11.9%,-7.7,8.91µM*,3.7%
CC12CCC(C1)C(C)(C)C2=O (configuration not stated),-5.9%,.,5.1%,.
CC(O)CN(C)CC/C=C1/c2ccccc2CSc2ccccc21 (configuration not stated),6.2%[10 µM],-17.8,8.91µM*,0.4%
O=c1cc(CN2CCN(Cc3ccccc3)CC2)c2cc3c(cc2o1)CCC3,6.3%[10 µM],-2.0,20.2%[9.22 µM],-2.9%
CCOc1ccccc1C(=O)N1c2ccccc2Sc2ccccc21,?,-5.4,15.8µM*,-1.0%
Cc1ccc(SCC(=O)N2c3ccccc3Sc3ccccc32)cc1,-35.6%,3.6,15.8µM*,1.0%
CO[C@H]1C[C@@H]2CC[C@@H](C)[C@@](O)(O2)C(=O)C(=O)N2CCCC[C@H]2C(=O)OC([C@H](C)C[C@@H]2CC[C@@H](O)[C@H](OC)C2)CC(=O)[C@H](C)/C=C(\C)[C@@H](O)[C@@H](OC)C(=O)[C@H](C)C[C@H](C)/C=C/C=C/C=C/1C (some centres not stated),-80.5%,-9.4,.,-22.9%
CCCOc1ccc(OCC(=O)c2[nH]c(C)c(C(C)=O)c2C)cc1,-5.5%,2.0,8.91µM*,-8.5%
CCSc1nnc(NC(=O)C(CC)(C(F)(F)F)C(F)(F)F)s1,-27.5%,-2.0,-12.6%[9.22 µM],-8.9%
COc1ccc(Nc2nc3ccccc3nc2NS(=O)(=O)c2ccc(NC(C)=O)cc2)cc1,5.2%[10 µM],-8.4,0.9%[9.22 µM],8.9%
COc1ccc2[nH]c3c(NCCC4=CCCCC4)ncnc3c2c1,-156.0%,-10.5,12.6µM*,1.3%
SMILES,HTT ATP protect,GLA inh pH 4.5,HTT aggregate,GLA spleen mod
C[C@H](NC(=O)N1CCc2nc(-c3ccccc3)c3c(c2C1)CO[C@@H](C)C3)c1ccccc1,5.8%[10 µM],-8.6,.,3.0%[17.5 µM]
O=[N+]([O-])c1ccc(N=Nc2ccc(O)cc2O)cc1,-146.9%,-5.9,1.26µM*,2.7%
Cc1nn(C(C)(C)C)c(OC(=O)c2cccs2)c1S(=O)(=O)c1ccccc1,-16.5%[0.074 µM],-16.3,12.6µM*,4.6%
Cc1cccc(N=c2oc3cc(O)ccc3cc2C(N)=O)c1,-40.3%,?,8.91µM*,?
O=C1c2c(O)ccc(O)c2C(=O)c2c(NCCNCCO)ccc(NCCNCCO)c21,-274.3%,-12.9,10µM*,-2.7%
CCN(CC)CCC(c1cc(OC)c(OC)c(OC)c1)c1c(OC)cc(OC)c2c1OC(=O)CC2c1ccc(N(C)C)cc1 (configuration not stated),.,.,.,-0.6%
COc1ccc(C2CC(C(F)(F)F)n3nc(C(=O)N(C)Cc4cn(C)nc4C)c(Cl)c3N2)cc1 (configuration not stated),-11.3%,-1.5,-8.4%,-9.0%
COCCn1c(CN2CCN(c3cccc(Cl)c3)CC2)nc2c1c(=O)n(C)c(=O)n2C,-35.5%,-3.6,20µM*,-18.8%
O=C(O)/C=C/C(O)c1ccc(Cl)cc1 (configuration not stated),3.16µM*,-3.7,.,12.4%
Cc1ccc(C2=CC(c3ccc(N(C)C)cc3)n3nnnc3N2)cc1 (configuration not stated),-21.8%,3.1,10µM*,9.0%
O=C(O)c1ccccc1C(=O)Nc1ccc(Br)c(C(F)(F)F)c1,4.4%[10 µM],0.4,8.0%[9.22 µM],2.8%
COc1cccc(/C=N/NC(=O)c2cc3c(OC)cccc3[nH]2)c1OC,-2.7%[10 µM],-4.0,11.3%,-21.7%
CCc1ccc(NC(=O)CSc2nc3ccccc3c(=O)n2CCCN2CCC(C)CC2)cc1,-78.2%,0.4,22.4µM*,-0.1%
CSCC[C@H](NC(=O)[C@H](CO)NC(=O)[C@H](Cc1ccc(O)cc1)NC(=O)[C@@H](N)CO)C(=O)N[C@@H](CCC(=O)O)C(=O)N[C@@H](Cc1cnc[nH]1)C(=O)N[C@@H](Cc1ccccc1)C(=O)N[C@@H](CCCNC(=N)N)C(=O)N[C@@H](Cc1c[nH]c2ccccc12)C(=O)NCC(=O)N[C@@H](CCCCN)C(=O)N1CCC[C@H]1C(=O)N[C@H](C(=O)NCC(=O)N[C@@H](CCCCN)C(=O)N[C@@H](CCCCN)C(=O)N[C@@H](CCCNC(=N)N)C(=O)N[C@@H](CCCNC(=N)N)C(=O)N1CCC[C@H]1C(=O)N[C@H](C(=O)N[C@@H](CCCCN)C(=O)N[C@H](C(=O)N[C@@H](Cc1ccc(O)cc1)C(=O)N1CCC[C@H]1C(=O)N[C@@H](CC(N)=O)C(=O)NCC(=O)N[C@@H](C)C(=O)N[C@@H](CCC(=O)O)C(=O)N[C@@H](CC(=O)O)C(=O)N[C@@H](CCC(=O)O)C(=O)N[C@@H](CO)C(=O)N[C@@H](C)C(=O)N[C@@H](CCC(=O)O)C(=O)N[C@@H](C)C(=O)N[C@@H](Cc1ccccc1)C(=O)N1CCC[C@H]1C(=O)N[C@@H](CC(C)C)C(=O)N[C@@H](CCC(=O)O)C(=O)N[C@@H](Cc1ccccc1)C(=O)O)C(C)C)C(C)C)C(C)C,.,.,.,-6.5%
Cc1cc(C)c(C(=O)Nc2ccc(Br)c(C(F)(F)F)c2)c(C)c1,.,-6.7,20µM*,-5.2%
c1ccc(-c2csc3ncnc(NCC4COc5ccccc5O4)c23)cc1 (configuration not stated),17.2%[10 µM],3.5,8.91µM*,-5.3%
COC(=O)[C@@]1(Cc2ccccc2-c2ccco2)C=C[C@H](C)[C@@H](c2ccccc2)N1C(=O)C(F)(F)F,10µM*,-2.9,.,16.2%
CC1(C)CC(N2CCCC2)=CC(=[N+]2CCCCC2)C1,.,-7.0,8.91µM*,5.4%
COC(=O)N[C@@H](c1ccc(Br)cc1)C(C(=O)OC)C(=O)OC,-24.8%,1.1,.,2.5%
COc1ccc(C(=O)CSc2cc(C)nc3nc(C)nn23)cc1OC,12.6µM*,2.6,.,-1.2%
Cc1cc(C(N)=O)c2ccccc2n1,-26.1%,-0.2,-2.9%,-5.8%
CN(C)c1ccc2c(-c3ccccc3)c3ccc(=[N+](C)C)cc-3oc2c1,.,.,.,11.0%
COc1ccc(-c2nnc3n2N=C(c2c(OC)cccc2OC)CS3)c(OC)c1,.,.,.,0.5%
